Source: the supplement of paper PMC11732987, “Enantioselective OTUD7B fragment discovery through chemoproteomics screening and high-throughput optimisation” (Communications Chemistry, 2025)

molecular target: COPS5 (UniProt Q92905); assay: log2 ratio of Biotin-Ahx-Ub-VS probe labelling (fragment/DMSO); higher = less target engagement (more negative = stronger competition), active = hit call of the paper (q ≤ 0.05, log2 ratio ≤ -1); details: compound concentration: 200 uM; treatment time: 3 h
Description: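 Competitive ABPP in HEK293T cell lysate. Lysates were treated with each chloroacetamide fragment at 200 µM for 3 h, then with Biotin-Ahx-Ub-VS (0.5 µM, 1 h), NeutrAvidin-enriched and analysed by diaPASEF LC-MS/MS. Protein LFQ was median-normalised; average log2 ratio is fragment/DMSO from an unpaired t-test (n=3 treated, n=44 DMSO). Hits: q ≤ 0.05, log2 ratio ≤ -1, unique peptides ≥ 2.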

Sequence of COPS5 (Q92905 whole entry, looked up, the tested form may be a part): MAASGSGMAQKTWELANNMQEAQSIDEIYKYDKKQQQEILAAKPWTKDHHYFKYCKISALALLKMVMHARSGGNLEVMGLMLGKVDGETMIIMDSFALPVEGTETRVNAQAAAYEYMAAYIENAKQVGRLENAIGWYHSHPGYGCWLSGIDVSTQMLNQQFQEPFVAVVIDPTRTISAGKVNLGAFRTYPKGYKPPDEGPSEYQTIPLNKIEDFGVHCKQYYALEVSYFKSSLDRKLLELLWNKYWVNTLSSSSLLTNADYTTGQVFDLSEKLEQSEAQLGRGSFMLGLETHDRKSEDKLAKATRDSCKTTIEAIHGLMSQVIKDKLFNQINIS

log2 ratio of Biotin-Ahx-Ub-VS probe labelling, inactive:
COCC[C@@H](NC(=O)CCl)c1ccccc1 0.222
O=C(CCl)Nc1cccc2ncccc12 0.251
O=C(CCl)N1CCc2nc[nH]c2C1c1ccc(Cl)cc1 (stereo not given) -0.139
O=C(CCl)NC1CCC2(CC1)OCCO2 0.176
Cc1cc(NC(=O)CCl)n(-c2ccccc2)n1 -0.0499
O=C(CCl)N1CCC(c2ccn[nH]2)C1 (stereo not given) 0.121
O=C(CCl)NCc1noc(C2CC2)n1 0.133
CNC(=O)C1CCN(C(=O)CCl)CC1 0.16
O=C(CCl)N1CCOC2(CCC2)CC1 -0.0213
O=C(CCl)NCC(=O)N1CCCC1 -0.0202
NC(=O)C1CCCN(C(=O)CCl)C1 (stereo not given) 0.0012
Cc1cccn2cc(CCNC(=O)CCl)nc12.Cl -0.284
COc1ccc(CN(C)C(=O)CCl)cc1 -0.0998
O=C(CCl)N[C@H]1CCS(=O)(=O)c2ccccc21 -0.0992
NC(=O)C(Cc1ccccc1)NC(=O)CCl (stereo not given) 0.0263
Cl.O=C(CCl)N1CCC(Cc2nccs2)C1 (stereo not given) 0.114
O=C(CCl)N1CCCC1c1ccsc1 (stereo not given) -0.0486
Cl.Cn1cnc2cc(CNC(=O)CCl)ccc21 -0.125
CS(=O)(=O)c1ccc(CNC(=O)CCl)cc1 0.0587
Cc1nc(-c2cccc(NC(=O)CCl)c2)cs1 -0.0825
CC(NC(=O)CCl)c1cccc(Cl)c1 (stereo not given) -0.0887
CC1CCc2onc(CNC(=O)CCl)c2C1 (stereo not given) 0.0922
Cc1cccc(N(CCC#N)C(=O)CCl)c1C -0.0126
CS(=O)(=O)N1CCCN(C(=O)CCl)CC1 0.193
CN1C(=O)c2ccc(NC(=O)CCl)cc2C1=O -0.249
Cc1ccc(CN(CCO)C(=O)CCl)cc1 -0.141
Cn1cc(CN(Cc2ccc(Cl)cc2)C(=O)CCl)cn1 -0.179
O=C(CCl)Nc1ccc(F)cc1Cl -0.284
O=C(CCl)Nc1cc(Cl)ccc1-n1cncn1 -0.332
Cc1ccc(N2CCC(NC(=O)CCl)C2=O)cc1 (stereo not given) -0.0995
CCN(C(=O)CCl)C1CCS(=O)(=O)C1 (stereo not given) -0.0629
Cc1ccccc1CN(C)C(=O)CCl 0.0682
Cl.O=C(CCl)NC1(c2ncccn2)CCC1 0.0888
CN(C)C(=O)c1ccc(NC(=O)CCl)cc1 0.125
Cc1ccccc1C1(CNC(=O)CCl)CCOCC1 0.211
O=C(CCl)Nc1cccc(NC(=O)c2ccccc2)c1 -0.238
Cc1c(C#N)c(NC(=O)CCl)n(Cc2ccco2)c1C -0.146
O=C(CCl)N1CCCCCC1c1ncon1 (stereo not given) 0.187
O=C(CCl)Nc1ccc(F)cc1F -0.115
CC1CN(c2ccc(NC(=O)CCl)cc2)CC(C)O1 (stereo not given) 0.159
